Sampled rows, rich in hits. Any-hit rate of the full collection: about 0.64%.
AI-2 QS modul – Vibrio harveyi AI-2 quorum sensing modulators, primary screen, JMH597 strain, luminescence/OD600 ratio; 300,000 tested, 0.4% active; AID 2094, 2009; Vibrio harveyi JMH597 AI-2 luminescence/OD600 ratio, 9 h; active compounds read low; strain lacks LuxN and CqsS sensors; 0 = neutral-control median; activity change, % at 7.5 µM; in the data active = activity change below about -75%, passing the limit was not always enough; inconclusive = no clear call, values can overlap the other calls;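 also: luminescence divided by OD600 gain over 9 h not by final OD600 alone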
Vif inh – HIV Vif self-association inhibitors, primary screen, imaging, HEK293T, single point | HEK293T cells, Vif self-association by quenched fluorescence, 24 h | inhibition, % at 7.49 µM | 340,000 tested, 0.35% active; in the data active = inhibition above about 50%, passing the limit was not always enough; inconclusive = no clear call, values can overlap the other calls; inactive = below about 31%
PDI turbidity – inhibitors of human PDI, primary screen, biochemical, turbidity, single point, plate reader; PDI insulin aggregation turbidity, A650, 90 min; inhibition, % at 10 µM; 350,000 tested, 0.052% active;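 active = mean inhibition across replicates of 30% or more, whatever share of single replicates reach that level; inconclusive = mean inhibition below 30% while every single replicate reaches 30%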
Target sequence (P07237 whole entry, looked up): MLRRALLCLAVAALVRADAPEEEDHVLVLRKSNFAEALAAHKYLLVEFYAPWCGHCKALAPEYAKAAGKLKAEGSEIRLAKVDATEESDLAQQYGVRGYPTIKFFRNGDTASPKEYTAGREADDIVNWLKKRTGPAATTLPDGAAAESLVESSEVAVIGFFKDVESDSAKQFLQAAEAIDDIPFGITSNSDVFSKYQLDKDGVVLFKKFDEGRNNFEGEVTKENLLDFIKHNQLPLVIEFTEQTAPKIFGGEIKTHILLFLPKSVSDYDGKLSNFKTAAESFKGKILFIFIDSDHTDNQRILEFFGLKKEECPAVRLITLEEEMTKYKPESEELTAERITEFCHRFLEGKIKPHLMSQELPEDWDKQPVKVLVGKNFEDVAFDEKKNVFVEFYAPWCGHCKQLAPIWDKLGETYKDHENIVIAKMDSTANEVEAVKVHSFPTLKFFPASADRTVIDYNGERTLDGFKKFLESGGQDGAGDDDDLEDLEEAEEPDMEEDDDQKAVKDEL
PvdQ inh – P. aeruginosa PvdQ acylase inhibitors, primary screen, biochemical, fluorescence, plate reader and imaging, single point; PvdQ acylase [Pseudomonas aeruginosa LESB58]; purified PvdQ acylase; inhibition, % at 10 µM; 340,000 tested, 0.063% active; AID 488965, 2010; in the data active = inhibition above about 30%, passing the limit was not always enough; inconclusive = no clear call, values can overlap the other calls;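 also: 0% = vehicle neutral wells and 100% = reference inhibitor wells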
ERp5 inh – inhibitors of ERp5-driven insulin aggregation, primary screen, biochemical, turbidity, absorbance 650 nm, single point; inhibition, % at 9.99 µM; 350,000 tested, 0.05% active; AID 651711, 2012; 90 min;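 active = mean replicate inhibition above about 25%, with every replicate also reaching it, limit read from the data, passing the limit was not always enough; inconclusive = only one of those two criteria met; inactive = neither criterion met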
* marks the source's active call; other numbers are inactive results; ? = inconclusive; · = no result given; ! = not active in a repeat.

SMILES	AI-2 QS modul	Vif inh	PDI turbidity	PvdQ inh	ERp5 inh
CN(C)[C@@H]1C(=O)C(C(N)=O)=C(O)[C@@]2(O)C(=O)C3=C(O)c4c(O)cccc4[C@@](C)(O)C3[C@H](O)C12 (some centres undefined)	-81.6*	2.2	5.4	-4.3	2.3
Cc1ccccc1S(=O)(=O)N1[C@@H]2Cn3c(ccc(-c4cccnc4)c3=O)[C@H]1[C@@H](C(=O)O)[C@@H]2CO	·	·	·	·	1.5
O=[N+]([O-])c1ccc(N2CCOCC2)c2cccnc12	5.4	5.0	10.0	5.2	-1.1
Cc1ccccc1-n1c(/C=C/c2ccccn2)nc2ccccc2c1=O	8.3	-9.9	3.2	0.7	1.3
COc1cc(C2c3cc4c(cc3CC3COC(=O)C32)OCO4)cc(OC)c1O (centres undefined)	·	60.3*	12.7	6.8	2.9
COC(=O)[C@@H]1[C@@H](CO)[C@@H]2Cn3c(ccc(C4=CCCCC4)c3=O)[C@H]1N2CC1CCCCC1	·	·	·	·	0.9
Cc1cc(OCC(=O)NCc2ccc(S(N)(=O)=O)cc2)c2c3c(c(=O)oc2c1)CCC3	2.7	5.6	0.7	6.0	28.0*
COC(=O)[C@@H]1[C@@H](CO)[C@@H]2Cn3c(ccc(-c4ccccc4F)c3=O)[C@H]1N2CC1CCCC1	·	·	·	·	8.3
O=C(C1CC1)N1C[C@@H]2N[C@H](C1)[C@@H]2c1ccc(-c2ccncc2)cc1	·	·	·	·	-11.6
COc1ccc2c(c1)[C@@]13CCC=C[C@H]1[C@@H](C2)NCC3	·	61.2*	-0.7	-4.7	-3.8
C=CC1CN2CCC1C[C@@H]2CO (some centres undefined)	·	·	·	·	-0.8
COc1ccc(CC(C)Nc2cccc(F)c2)cc1 (centres undefined)	15.8	-1.6	-34.6	36.3*	-1.2
CCNC(=O)C1OC(n2cnc3c(N)ncnc32)C(O)C1O (centres undefined)	12.1	50.7*	-0.7	-10.1	·
Cn1ncnc2c(=O)n(C)c(=O)nc1-2	-80.9*	-9.7	174.5*	8.0	·
Cc1cc(N(CCCl)CCCl)ccc1C=Cc1ccncn1	·	77.1*	-1.8	-8.0	-5.7
O=C1NC(=S)NC(=O)C1=Cc1ccc(Br)s1	-87.2*	-6.8	-1.0	-16.4	-2.1
CC(Cc1ccccc1Sc1ccccc1O)N(C)C (centres undefined)	-10.6	-5.4	37.7*	10.7	·
CC1=C(O)C(=O)C=C2C1=CC=C1C2(C)CCC2(C)C3CC(C)(C(=O)O)CCC3(C)CCC12C (centres undefined)	·	46.5	62.8*	-1.8	11.3
CN(C)C1C(=O)C(C(N)=O)=C(O)C2(O)C(=O)C3=C(O)c4c(O)cccc4C(C)(O)C3CC12 (centres undefined)	-37.3	-1.3	-3.8	-5.3	·
O=C(Cc1cccnc1)N1CCCCN2[C@H](C1)[C@H](c1ccc(C#CC3(O)CCCC3)cc1)[C@@H]2CO	·	·	·	·	7.5
C=C1C(=O)OC2CC3(C)OC3C3OC3C3=CC(OC3=O)C12 (centres undefined)	·	86.0*	·	·	7.9
COc1ccc(O)c2c(=O)c3c(OC)cc4c(c3oc12)C1C=COC1O4 (centres undefined)	2.6	73.1*	·	-2.7	-0.3
CC(=O)c1cc(C(C)=O)c(C)[n+](C)c1C	17.5	91.0*	4.8	-2.6	5.9
N#CSCC(=O)N1c2ccccc2CCc2ccccc21	-76.3*	0.2	9.3	9.6	·
CN1[C@@H]2c3cccc(=O)n3C[C@H]1[C@H](CO)[C@H]2C(=O)NCC1CC1	·	·	·	·	3.0
SMILES	AI-2 QS modul	Vif inh	PDI turbidity	PvdQ inh	ERp5 inh
O=C(NC1(C(F)(F)F)Oc2ccccc2O1)N1CCC2(CC1)OCCO2	12.8	?	17.6	-15.2	-0.2
C#CCN(C)[C@H](C)Cc1ccccc1	17.9	-17.4	-5.5	-3.3	3.0
O=C(NC1(C(F)(F)F)Oc2ccc(Cl)cc2O1)N1CCC2(CC1)OCCO2 (centres undefined)	13.6	77.6*	3.5	-9.5	·
C[C@H](CO)N1C[C@H](C)[C@@H](CN(C)C(=O)Oc2ccc3ccccc3c2)OCc2cn(nn2)CCCC1=O	·	·	-1.6	·	54.5*!
O=C(NC[C@H]1CC[C@@H]2NC[C@@H]2O1)C1CCCC1	·	·	·	·	2.6
CCN(CC)C(=O)c1ccc(NC(=O)c2ccc(-c3nn(C)c(=O)c4ccccc34)cc2)cc1	16.2	-5.0	-1.0	-16.5	1.7

Compound activity: PubChem, Broad Institute
